# Reference: the supplement of paper PMC9492666
# Structures can show the parent of a compound that is named as a salt.
# Assays:
# HCC1937 = assay: relative cell viability, compound + erastin, vs DMSO (fraction of DMSO control); higher = less growth inhibition; conditions: 72 h
# MDA-MB-231 = assay: as above; conditions: 72 h
# 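Also: viability read by CCK-8 kit in 96-well plates, part of a combination screen pairing lipid-metabolism-targeting compounds with erastin.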
Structure (SMILES),relative cell viability (HCC1937),relative cell viability (MDA-MB-231)
NC(=O)c1cnccn1 [Pyrazinamide] + CCOc1ccccc1-n1c(C(C)N2CCN(C(=O)COc3ccc(Cl)cc3)CC2)nc2ccccc2c1=O [erastin],0.791,0.948
CC(C)(O)c1ccccc1CC[C@@H](SCC1(CC(=O)O)CC1)c1cccc(/C=C/c2ccc3ccc(Cl)cc3n2)c1 [Montelukast] + CCOc1ccccc1-n1c(C(C)N2CCN(C(=O)COc3ccc(Cl)cc3)CC2)nc2ccccc2c1=O [erastin],0.561,0.829
Cc1ccc(CN(CC(O)COc2cccc3[nH]ccc23)C(C)(C)C)cc1 (centres undefined) + CCOc1ccccc1-n1c(C(C)N2CCN(C(=O)COc3ccc(Cl)cc3)CC2)nc2ccccc2c1=O [erastin],0.731,0.846
Nc1ncnc2c1ncn2[C@@H]1O[C@H](COP(=O)(O)O)[C@@H](O)[C@H]1O [Adenosine 5'-monophosphate] + CCOc1ccccc1-n1c(C(C)N2CCN(C(=O)COc3ccc(Cl)cc3)CC2)nc2ccccc2c1=O [erastin],0.642,0.716
CCC(CC)CC1(C(=O)Nc2ccccc2SC(=O)C(C)C)CCCCC1 [Dalcetrapib] + CCOc1ccccc1-n1c(C(C)N2CCN(C(=O)COc3ccc(Cl)cc3)CC2)nc2ccccc2c1=O [erastin],0.737,0.839
CC[C@H](C)C(=O)O[C@H]1CCC=C2C=C[C@H](C)[C@H](CC[C@@H]3C[C@@H](O)CC(=O)O3)[C@H]21 [Mevastatin] + CCOc1ccccc1-n1c(C(C)N2CCN(C(=O)COc3ccc(Cl)cc3)CC2)nc2ccccc2c1=O [erastin],0.6,0.434
NNC(=O)c1nn(Cc2ccc(Cl)cc2Cl)c2ccccc12 [Adjudin] + CCOc1ccccc1-n1c(C(C)N2CCN(C(=O)COc3ccc(Cl)cc3)CC2)nc2ccccc2c1=O [erastin],0.557,0.711
Oc1ccc2c(c1)OCO2 [Sesamol] + CCOc1ccccc1-n1c(C(C)N2CCN(C(=O)COc3ccc(Cl)cc3)CC2)nc2ccccc2c1=O [erastin],0.489,1.02
CN(CCOc1ccc(CC2SC(=O)NC2=O)cc1)c1ccccn1 (centres undefined) [Rosiglitazone HCl] + CCOc1ccccc1-n1c(C(C)N2CCN(C(=O)COc3ccc(Cl)cc3)CC2)nc2ccccc2c1=O [erastin],0.619,0.774
C=CCc1ccc(O)c(-c2cc(CC=C)ccc2O)c1 [Magnolol] + CCOc1ccccc1-n1c(C(C)N2CCN(C(=O)COc3ccc(Cl)cc3)CC2)nc2ccccc2c1=O [erastin],0.99,1.02
COc1ccc(N(C(=O)Nc2c(C)cccc2C)c2cc(Nc3ccc(N4CCN(C)CC4)cc3)ncn2)c(OC)c1 + CCOc1ccccc1-n1c(C(C)N2CCN(C(=O)COc3ccc(Cl)cc3)CC2)nc2ccccc2c1=O [erastin],0.553,0.852
COc1ccc(CN2CCNCC2)c(OC)c1OC [Trimetazidine dihydrochloride] + CCOc1ccccc1-n1c(C(C)N2CCN(C(=O)COc3ccc(Cl)cc3)CC2)nc2ccccc2c1=O [erastin],0.786,0.55
CCN(CC)c1ccc(C=NNC(=O)c2ccncc2)c(O)c1 + CCOc1ccccc1-n1c(C(C)N2CCN(C(=O)COc3ccc(Cl)cc3)CC2)nc2ccccc2c1=O [erastin],0.254,0.677
Cc1c(C(=O)Nc2ccc(CO)cc2)nnn1Cc1ccc(Cl)c(Cl)c1 + CCOc1ccccc1-n1c(C(C)N2CCN(C(=O)COc3ccc(Cl)cc3)CC2)nc2ccccc2c1=O [erastin],0.684,0.733
O=C(CC(C(=O)O)c1c[nH]c2ccccc12)c1ccc(F)cc1F (centres undefined) [Mitochonic acid 5] + CCOc1ccccc1-n1c(C(C)N2CCN(C(=O)COc3ccc(Cl)cc3)CC2)nc2ccccc2c1=O [erastin],0.931,1
C[C@@H](Nc1nc(N[C@H](C)C(F)(F)F)nc(-c2cccc(Cl)n2)n1)C(F)(F)F [Vorasidenib] + CCOc1ccccc1-n1c(C(C)N2CCN(C(=O)COc3ccc(Cl)cc3)CC2)nc2ccccc2c1=O [erastin],0.607,0.68
COc1ccc([C@@H]2OC[C@H]3[C@@H]2CO[C@@H]3c2ccc(O[C@@H]3O[C@H](CO)[C@@H](O)[C@H](O)[C@H]3O)c(OC)c2)cc1OC [Forsythin] + CCOc1ccccc1-n1c(C(C)N2CCN(C(=O)COc3ccc(Cl)cc3)CC2)nc2ccccc2c1=O [erastin],0.718,0.754
